This note sets out measurements from PubChem BioAssay.

The test system of test [1] is Wnt5a (protein binding on small-molecule microarray). The test can be described thus: Wnt5a binders on small-molecule microarray, primary screen, biophysical, 635/667 nm fluorescence (AID 1142).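 Note: fluorescence read at 667 nm with signal to noise per printed feature.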 The conditions noted are these: 635 nm fluorescence, higher = more signal.
Test [2] is described as follows: cell viability in Huh7 cells, primary screen, cytotoxicity control for HCV replication inhibitor project, CellTiter-Glo luminescence, basal, 48 h (AID 1143).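 Note: Huh7 hepatoma cells carrying a hepatitis C replication reporter with no stimulus; test concentration not given here.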 The settings on record: Huh7 HCV replicon, higher = more signal, called active from +8 up or from −8 down.
Test [3] in a line: P. aeruginosa biofilm formation inhibitors, primary screen, PAO1 strain, BacTiter-Glo luminescence, LB-PBS (AID 1144). The settings on record: 12 h, higher = more signal.
A short description of test [4]: CREB reporter modulators without forskolin, primary screen, cell-based, PC12, CRE-LacZ reporter, unstimulated (AID 1145). The conditions noted are these: no forskolin, luminescence, 4.5 h, higher = more signal, called active from +8 up or from −8 down.
The nature of test [5]: CREB reporter modulators under forskolin, primary screen, cell-based, PC12, CRE-LacZ reporter, forskolin-stimulated (AID 1146).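 Note: PC12 cells with 6xCRE LacZ reporter stimulated by forskolin 10 µM; beta-galactosidase reporter signal reflecting CREB driven transcription.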 The conditions noted are these: luminescence, 4.5 h, higher = more signal, called active from +8 up or from −8 down.
The target in test [6] is Streptavidin (Streptomyces avidinii) (UniProt P22629). Description: streptavidin binders on small-molecule microarray, primary screen, artefact control for SMM compound annotation, biophysical, 635/667 nm fluorescence (AID 1147).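 Note: signal reflects streptavidin binding to arrayed compounds as a control protein.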 The conditions noted are these: streptavidin binding, higher = more signal.
Test [7] can be described thus: small-molecule binders of probe aInhba, primary screen, biochemical, small-molecule microarray, 635/667 nm fluorescence (AID 1148).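 Note: score merges 667nm spot fluorescence with signal-to-noise for antibody binding to printed compounds.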 The settings on record: higher = more signal.
The target of test [8] is Torsin-1A (Homo sapiens) (UniProt O14656). Description: torsin A binders from cell lysate, primary screen, small-molecule microarray, wild-type, 635/667 nm (AID 1149). The conditions noted are these: COS7 hTOR1A-WT lysate, 635 nm fluorescence, higher = more signal.
Test [9] shares this target. Description: small-molecule binders of mutant TOR1A in lysate, primary screen, cell lysate, small-molecule microarray, COS7 lysate, 635/667 nm fluorescence (AID 1150).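 Note: score pools 667 nm emission and signal to noise measuring lysate protein binding.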 The settings on record: COS7 hTOR1A mutant lysate, 635 nm fluorescence, higher = more signal.
Test [10] deals with Sonic hedgehog protein (Shh). Description: small-molecule binders of Shh protein, primary screen, biochemical, small-molecule microarray, 635/667 nm fluorescence (AID 1151).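 Note: Shh protein binding to compounds spotted on small-molecule microarray slides; score combines spot fluorescence intensity with signal-to-noise across triplicate slides.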 The settings on record: small-molecule microarray binding, 635 nm fluorescence; higher = more signal.
Test [11] in a line: E. coli DRC41 culture turbidity changes, primary screen, E. coli filamentation inducer project, strain DRC41, OD650, 48 h (AID 1152).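 Note: E. coli MC1000 strain DRC41 lacking acrAB efflux pump and sulA.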 The conditions noted are these: E. coli DRC41 (acrAB sulA), higher = more signal, called active from +8 up or from −8 down.
A short description of test [12]: small-molecule binders of probe aLefty1, primary screen, biochemical, small-molecule microarray, 635/667 nm fluorescence (AID 1153).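 Note: score merges spot fluorescence with signal-to-noise ratio from the scanned slide images.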 The settings on record: higher = more signal.
A short description of test [13]: PSAC antagonists in infected red cells, primary screen, cell-based, P. falciparum Indochina, OD700, 1 h (AID 1154). The conditions noted are these: P. falciparum Indochina infected RBC osmotic lysis, higher = more signal, called active from +8 up or from −8 down.
Test [14] in a line: PSAC antagonists in infected red cells, primary screen, cell-based, P. falciparum Indochina, OD700, 2 h (AID 1155).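 Note: lysis reports solute entry through the parasite surface anion channel PSAC; channel blockers reduce lysis of infected cells.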 The conditions noted are these: P. falciparum Indochina infected erythrocytes, osmotic lysis OD700; higher = more signal, called active from +8 up or from −8 down.
The nature of test [15]: osmotic lysis modulators in infected erythrocytes, primary screen, PSAC antagonist project, cell-based, P. falciparum Indochina, OD700, 3 h (AID 1156). The conditions noted are these: higher = more signal, called active from +8 up or from −8 down.
Test [16] can be described thus: PSAC antagonists in infected red cells, primary screen, cell-based, P. falciparum Indochina, OD700, 18 h (AID 1157). The settings on record: P. falciparum Indochina infected erythrocytes, osmotic lysis OD700, 18 h; higher = more signal, called active from +8 up or from −8 down.
Test [17] can be described thus: modulators of S6 phosphorylation in cells, primary screen, cell-based, A549, cytoblot, luminescence, serum-stimulated (AID 1158).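 Note: serum-stimulated A549 lung adenocarcinoma cells; signal is phosphorylated S6 detected by cytoblot immunostaining with HRP secondary.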 The settings on record: A549 phospho-S6 cytoblot, 5 h, higher = more signal.
For test [18], the target named is NADPH oxidase 2 (Homo sapiens) (UniProt P04839). Description: NOX2-dependent H2O2 signal modulators, primary screen, NOX inhibitor project, cell-based, HEK293-NOX2, PMA-stimulated, Amplex Red fluorescence (AID 1159). Note: test concentration not given here. The conditions noted are these: 45 min, higher = more signal, called active from +8 up or from −8 down.
Test [19] has as its target NADPH oxidase 4 (Homo sapiens) (UniProt Q9NPH5). The test can be described thus: NOX4-dependent H2O2 signal modulators, primary screen, NOX inhibitor project, cell-based, HEK293-NOX4, tetracycline-induced, Amplex Red fluorescence (AID 1160). The settings on record: 45 min, higher = more signal, called active from +8 up or from −8 down.
The target in test [20] is NADPH oxidase 5 (Homo sapiens) (UniProt Q96PH1). Description: NOX5-dependent H2O2 signal modulators, primary screen, NOX inhibitor project, cell-based, HEK293-NOX5, Amplex Red fluorescence (AID 1161). The conditions noted are these: HEK293-NOX5, ionomycin, 45 min, higher = more signal.

SMILES strings stand for the structures. The source made the active and inactive calls. Unless noted, the rule behind the calls is not given here.

Chain of NADPH oxidase 2 (Homo sapiens) (P04839 whole entry, looked up): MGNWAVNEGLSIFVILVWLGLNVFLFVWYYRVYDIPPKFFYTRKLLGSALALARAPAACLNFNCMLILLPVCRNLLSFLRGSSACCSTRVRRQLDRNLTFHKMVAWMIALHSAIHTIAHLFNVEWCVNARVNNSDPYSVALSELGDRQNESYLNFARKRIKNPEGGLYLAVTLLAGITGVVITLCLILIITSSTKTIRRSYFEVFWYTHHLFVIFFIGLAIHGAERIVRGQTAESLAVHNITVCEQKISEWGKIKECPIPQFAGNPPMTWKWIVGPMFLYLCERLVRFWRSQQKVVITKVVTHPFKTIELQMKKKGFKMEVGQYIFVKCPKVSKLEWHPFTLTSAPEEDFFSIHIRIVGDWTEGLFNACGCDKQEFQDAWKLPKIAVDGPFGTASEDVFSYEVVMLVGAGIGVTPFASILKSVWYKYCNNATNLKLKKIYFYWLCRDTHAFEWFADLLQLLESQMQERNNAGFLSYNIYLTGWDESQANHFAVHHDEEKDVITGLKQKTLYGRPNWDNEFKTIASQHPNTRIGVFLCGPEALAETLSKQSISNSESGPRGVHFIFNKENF
Chain of NADPH oxidase 4 (Homo sapiens) (Q9NPH5 whole entry, looked up): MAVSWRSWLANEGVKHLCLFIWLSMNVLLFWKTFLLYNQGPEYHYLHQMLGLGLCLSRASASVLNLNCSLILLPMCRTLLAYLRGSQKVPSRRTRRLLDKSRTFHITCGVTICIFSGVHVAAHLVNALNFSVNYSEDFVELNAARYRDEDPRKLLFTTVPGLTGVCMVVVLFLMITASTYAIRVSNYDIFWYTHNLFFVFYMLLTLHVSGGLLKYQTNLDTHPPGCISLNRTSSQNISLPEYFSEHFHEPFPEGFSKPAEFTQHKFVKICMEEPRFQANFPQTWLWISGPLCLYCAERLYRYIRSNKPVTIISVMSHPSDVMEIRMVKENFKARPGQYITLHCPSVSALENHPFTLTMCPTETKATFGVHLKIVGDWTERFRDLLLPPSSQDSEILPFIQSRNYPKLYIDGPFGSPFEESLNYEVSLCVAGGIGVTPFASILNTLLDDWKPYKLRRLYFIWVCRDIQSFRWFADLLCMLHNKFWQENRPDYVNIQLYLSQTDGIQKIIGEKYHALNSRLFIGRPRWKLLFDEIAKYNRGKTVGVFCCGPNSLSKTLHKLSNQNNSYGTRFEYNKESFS
Chain of Streptavidin (Streptomyces avidinii) (P22629 whole entry, looked up): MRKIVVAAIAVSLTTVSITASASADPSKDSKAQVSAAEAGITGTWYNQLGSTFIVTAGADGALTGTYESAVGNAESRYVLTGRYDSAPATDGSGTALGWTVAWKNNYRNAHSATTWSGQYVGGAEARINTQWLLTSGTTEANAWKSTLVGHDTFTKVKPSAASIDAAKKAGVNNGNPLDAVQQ
Chain of NADPH oxidase 5 (Homo sapiens) (Q96PH1 whole entry, looked up): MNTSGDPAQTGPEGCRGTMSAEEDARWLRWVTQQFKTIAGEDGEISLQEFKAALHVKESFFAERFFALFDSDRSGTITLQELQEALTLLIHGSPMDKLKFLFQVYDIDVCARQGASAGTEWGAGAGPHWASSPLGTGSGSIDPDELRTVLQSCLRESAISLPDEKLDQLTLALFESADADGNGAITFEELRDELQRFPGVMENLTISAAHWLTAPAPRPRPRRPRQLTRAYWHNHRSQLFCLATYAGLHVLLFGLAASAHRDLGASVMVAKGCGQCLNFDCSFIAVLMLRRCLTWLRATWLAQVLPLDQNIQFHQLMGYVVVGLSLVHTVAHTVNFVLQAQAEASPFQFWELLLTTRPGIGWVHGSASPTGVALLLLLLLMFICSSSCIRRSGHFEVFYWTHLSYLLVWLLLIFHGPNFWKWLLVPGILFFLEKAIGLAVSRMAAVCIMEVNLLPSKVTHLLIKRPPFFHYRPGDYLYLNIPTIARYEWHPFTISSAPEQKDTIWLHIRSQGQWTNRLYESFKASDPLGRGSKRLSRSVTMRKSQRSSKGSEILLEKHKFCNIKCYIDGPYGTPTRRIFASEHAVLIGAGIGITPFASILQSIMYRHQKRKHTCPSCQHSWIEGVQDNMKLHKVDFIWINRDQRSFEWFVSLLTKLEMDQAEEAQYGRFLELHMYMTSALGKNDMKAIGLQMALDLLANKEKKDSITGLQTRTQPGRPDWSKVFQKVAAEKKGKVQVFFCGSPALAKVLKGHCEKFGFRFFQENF
Chain of Torsin-1A (Homo sapiens) (O14656 whole entry, looked up): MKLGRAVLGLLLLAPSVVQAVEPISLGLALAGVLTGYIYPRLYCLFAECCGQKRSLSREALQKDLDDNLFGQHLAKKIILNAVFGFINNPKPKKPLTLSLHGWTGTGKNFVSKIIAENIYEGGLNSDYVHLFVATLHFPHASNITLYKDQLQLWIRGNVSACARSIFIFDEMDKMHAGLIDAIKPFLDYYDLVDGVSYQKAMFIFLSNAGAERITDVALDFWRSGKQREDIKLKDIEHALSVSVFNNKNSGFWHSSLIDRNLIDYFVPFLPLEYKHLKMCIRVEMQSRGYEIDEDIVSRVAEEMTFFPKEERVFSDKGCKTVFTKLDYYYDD

As for `COC(=O)C1=C(C)[C@@H](O)[C@@H](C)[C@H](c2c(OC)c(OC)c(C)c(OC)c2OC)O1`, the composite z-score in test [1] is 0.0023; in [6], 0.479; in test [7] it was -0.218; in the test with Torsin-1A (Homo sapiens) [8] it was 0.14; in the test with Torsin-1A (Homo sapiens) [9], 0.553; in test [10], 0.535. This molecule also yielded a composite z-score in test [12] of -0.356. Besides, the z-score in [2] is -0.0219 (inactive); in test [3], 0.148 (inactive); in test [4], 2.18 (inactive); in [5], 0.0745 (inactive); in test [11] it was -0.472 (inactive); in test [13], 0.211 (inactive). The z-score was 0.589 (inactive) in test [14]; 0.336 (inactive) in test [15]; 0.1 (inactive) in test [16]; -0.468 in test [17]; -0.101 (inactive) in [18]; -0.0181 (inactive) in test [19]. The molecule further had a z-score in [20] of 0.536.

Take `COCC(=C=CC[C@@H](O)c1ccccc1OCCO)CCO`: the composite z-score was 0.0554 in test [1]; -0.174 in test [6]; -0.0074 in [7]; 0.635 with Torsin-1A (Homo sapiens) [8]; 0.518 in the test with Torsin-1A (Homo sapiens) [9]; 0.156 in test [10]. For the same molecule, the composite z-score in test [12] was -0.0501. Also, the z-score is 0.0309 (inactive) in test [2]; -0.118 (inactive) in [3]; 0.914 (inactive) in test [4]; -0.732 (inactive) in test [5]; 0.825 (inactive) in test [11]; 2.69 (inactive) in test [13]. In addition, the z-score is -0.0233 (inactive) in test [14]; 0.454 (inactive) in test [15]; 0.16 (inactive) in test [16]; 0.613 in [17]; 1.64 (inactive) in test [18]; 0.992 (inactive) in test [19]. In [20], this molecule came in with a z-score of -0.132.

For the molecule `CCOC(=O)CCN1C(=O)[C@H]2[C@H]3[C@H](O)[C@H](O)CC(=NNC(=O)OCc4ccc(OC)cc4)[C@@H]3CC[C@H]2C1=O`, the composite z-score was -0.109 in test [1]; 0.922 in [6]; -0.195 in [7]; -0.0239 with Torsin-1A (Homo sapiens) [8]; 0.0335 with Torsin-1A (Homo sapiens) [9]; 0.741 in test [10]. The molecule also gave a composite z-score in test [12] of 0.0288. The z-score in test [2] was -0.284 (inactive); in test [3], 0.5 (inactive); in test [4], 0.957 (inactive); in [5], -0.254 (inactive); in [11], 0.0393 (inactive); in test [13] it was 6.59 (inactive). Besides, the z-score was 1.07 (inactive) in test [14]; -0.495 (inactive) in test [15]; 0.353 (inactive) in test [16]; -0.587 in test [17]; -3.2 (inactive) in test [18]; -0.169 (inactive) in [19]. The molecule further came in with a z-score in test [20] of -0.974.

Regarding `CS(=O)(=O)CCOC(=O)C1=CC(CCCO)=CC(c2cccs2)N(Cc2cccc(OC(F)(F)F)c2)C=C1C(=O)OCCS(C)(=O)=O` (stereo not given), the composite z-score in test [1] worked out at 0.141; in [6], 1.25; in test [7], 0.245; with Torsin-1A (Homo sapiens) [8] it was 0.972; with Torsin-1A (Homo sapiens) [9], 0.88; in test [10], 0.37. In test [12], this molecule returned a composite z-score of 0.217. For the same molecule, the z-score in [2] is -3.11 (inactive); in test [3], 0.957 (inactive); in test [4], 4.08 (inactive); in test [5] it was 0.706 (inactive); in test [11], -0.697 (inactive); in [13] it was 6.83 (inactive). The z-score in test [14] is 1.56 (inactive); in test [15] it was 0.813 (inactive); in [16], 0.969 (inactive); in [17] it was -0.0175; in test [18] it was -0.895 (inactive); in test [19] it was -1.15 (inactive). In [20], this molecule showed a z-score of -2.09.

Turning to `COC(=O)[C@@]1(Cc2ccc(F)cc2)[C@H]2c3cc(C(=O)N(C)C)n(Cc4ccc(OC)c(OC)c4)c3C[C@H]2CN1C(=O)c1ccccc1`, the composite z-score in test [1] is 0.702; in [6], 0.319; in test [7], 0.351; in the test with Torsin-1A (Homo sapiens) [8] it was 0.0209; with Torsin-1A (Homo sapiens) [9], 0.1; in test [10], -0.715. This molecule also returned a composite z-score in test [12] of 0.109. Besides, the z-score in test [2] is -3.26 (inactive); in test [3], -0.642 (inactive); in test [4], 0.194 (inactive); in test [5], 0.426 (inactive); in test [11] it was -1.19 (inactive); in test [13], 0.933 (inactive). The z-score in test [14] was -0.512 (inactive); in [15], 0.746 (inactive); in test [16], -1.37 (inactive); in test [17] it was 2.19; in test [18], -3.29 (inactive); in [19], -1.97 (inactive). Further, the z-score in [20] is -4.09.

Turning to `COC(=O)[C@@H]1N=C(c2ccc(OCCCO)cc2)O[C@@H]1c1ccccc1N=[N+]=[N-]`, the composite z-score in [1] was 0.122; in test [6] it was 0.937; in [7], 0.168; with Torsin-1A (Homo sapiens) [8] it was 0.131; with Torsin-1A (Homo sapiens) [9], 0.51; in test [10], -0.0259. The same molecule had a composite z-score in [12] of 0.309. In addition, the z-score in test [2] is -2.72 (inactive); in [3] it was -0.943 (inactive); in test [4], 1.7 (inactive); in [5], -0.826 (inactive); in test [11], 0.666 (inactive); in test [13], 29.3 (active). Also, the z-score is 25.8 (active) in test [14]; 1.88 (inactive) in test [15]; 5.77 (inactive) in test [16]; 1.24 in [17]; -1.24 (inactive) in [18]; -0.0584 (inactive) in test [19]. Further, the z-score in test [20] was -2.26.

Take `CC1(C)OCC(C(O)C2=CCCCC2=O)CO1` (stereo not given): the composite z-score in test [1] was 0.24; in test [6], 0.412; in test [7], -0.133; with Torsin-1A (Homo sapiens) [8], 0.429; with Torsin-1A (Homo sapiens) [9], 0.803; in [10], 1.5. Also, the composite z-score in test [12] was found to be 0.138. The z-score was 0.956 (inactive) in test [2]; -0.432 (inactive) in test [3]; -0.431 (inactive) in [4]; 0.476 (inactive) in test [5]; -3.47 (inactive) in test [11]; 0.0704 (inactive) in test [13]. Besides, the z-score in test [14] was 0.137 (inactive); in [15], 0.864 (inactive); in test [16], 0.348 (inactive); in test [17], 0.315; in [18] it was 0.362 (inactive); in test [19], -0.247 (inactive). In [20], this molecule showed a z-score of 1.07.

As to `CO[C@@H]1COC(=O)CC=C[C@@H](C)[C@@H]2C=C[C@H](O)[C@@H](COC(=O)[C@H](C)NC(=O)CC=C[C@H]1C)O2`, the composite z-score was 0.0389 in [1]; -0.408 in test [6]; -0.265 in [7]; 1.44 in the test with Torsin-1A (Homo sapiens) [8]; 1.81 with Torsin-1A (Homo sapiens) [9]; 2.13 in test [10]. The same molecule had a composite z-score in test [12] of -0.626. Besides, the z-score in test [2] was -2.59 (inactive); in test [3], -0.972 (inactive); in test [4] it was -0.324 (inactive); in [5], 0.194 (inactive); in test [11], 0.457 (inactive); in test [13], -0.761 (inactive). The z-score in test [14] was -1.27 (inactive); in test [15], 0.564 (inactive); in [16], -2.4 (inactive); in [17], -0.309; in test [18], -0.573 (inactive); in [19], 0.165 (inactive). In [20], this molecule showed a z-score of 0.605.
